# From the antibiotic and cytotoxicity screens of Wong et al. (2023)
# In all, about 39,000 compounds went through this assay and about 1,500 (3.8%) were called active. The sample holds actives, similar compounds and a random draw of the others, so the mix is not that of the screen.
# System: HSkMC (human skeletal muscle cells)
# Assay: cytotoxicity call (relative viability < 0.9)
# Conditions: 10 µM
row,Structure (SMILES),cytotoxicity call
1,CC(C)[Si]1(C(C)C)OCc2cc(-c3ccc(-c4ccc(Cl)c(Cl)c4)o3)nc(-c3ccccc3)c21,inactive
2,COc1ccc(NC(=O)Nc2ccc3c(c2)C(=O)N([C@@H](C)CO)C[C@H](C)[C@H](CN(C)Cc2ccc(C(=O)O)cc2)OCCCC[C@@H](C)O3)cc1,inactive
3,O=C(C[C@H]1CC[C@H]2[C@@H](COC[C@@H](O)CN2S(=O)(=O)c2ccccc2)O1)N1CCc2ccccc2C1,inactive
4,COc1ccc2c3c(n(c2c1)C)[C@@H](CO)N(Cc1ccccc1)C[C@]13CCN(CC1)C(=O)Nc1cccc(c1)F,inactive
5,C[C@@H]1CN([C@@H](C)CO)C(=O)c2cccc(NC(=O)c3cnccn3)c2O[C@@H]1CN(C)S(=O)(=O)c1ccc(Cl)cc1,inactive
6,Cn1cnc(S(=O)(=O)N2C[C@H](O)COC[C@@H]3O[C@@H](CC(=O)NCc4cccc(F)c4)CC[C@H]32)c1,inactive
7,C[C@@H]1CN([C@@H](C)CO)C(=O)Cc2cc(NC(=O)Nc3ccc(C(F)(F)F)cc3)ccc2O[C@H]1CN(C)Cc1ccc2c(c1)OCO2,inactive
8,O=C(c1ccccc1O)N1CCOCC1,inactive
9,COc1ccc(NC(=O)Nc2ccc3c(c2)C(=O)N([C@@H](C)CO)C[C@H](C)[C@@H](CN(C)Cc2ccc(C(F)(F)F)cc2)O3)cc1,inactive
10,C=C(NC(=O)C(=C)NC(=O)c1csc(C2=NC3c4csc(n4)C4NC(=O)c5csc(n5)C(C(C)(O)C(C)O)NC(=O)C5CSC(=N5)C(=CC)NC(=O)C(C(C)O)NC(=O)c5csc(n5)C3(CC2)NC(=O)C(C)NC(=O)C(=C)NC(=O)C(C)NC(=O)C(C(C)CC)NC2C=Cc3c(C(C)O)cc(nc3C2O)C(=O)OC4C)n1)C(N)=O (stereo not drawn),inactive
11,C[C@@H]1CN([C@@H](C)CO)S(=O)(=O)c2ccc(C#C[C@@H](C)O)cc2O[C@H]1CN(C)C(=O)c1ccncc1,inactive
12,Cc1ccc(S(=O)(=O)Nc2ccc3c(c2)CC(=O)N([C@@H](C)CO)C[C@H](C)[C@@H](CN(C)Cc2ccc(-c4ccccc4)cc2)O3)cc1,active
13,COc1cc(-c2cc(=O)c3c(s2)N(Cc2ccco2)[C@@H](c2ccc(O)c(OC)c2)CC3=O)ccc1O,inactive
14,COc1ccc2c3c([nH]c2c1)[C@H](CO)N(C[C@]13CCN(CC1)Cc1ccc(cc1)F)C(=O)Nc1ccc(cc1)F,inactive
15,N#Cc1ccc(Oc2ccccn2)cc1,inactive
16,COc1ccc2c3c([nH]c2c1)[C@H](CO)N(C[C@]13CN(CC2CCCCC2)C1)C(=O)Nc1cccc(c1)F,active
17,Cc1ccc(S(=O)(=O)Nc2ccc3c(c2)CC(=O)N([C@H](C)CO)C[C@@H](C)[C@@H](CN(C)Cc2ccncc2)O3)cc1,inactive
18,C[C@H]1CN([C@@H](C)CO)S(=O)(=O)c2ccc(-c3cncnc3)cc2O[C@@H]1CN(C)C(=O)C1CCCCC1,inactive
19,C[C@@H]1CN([C@@H](C)CO)C(=O)c2cc(NS(C)(=O)=O)ccc2O[C@@H]1CN(C)Cc1ccc(C(F)(F)F)cc1,inactive
20,C[C@H](CCC(=O)O)[C@H]1CC[C@H]2[C@@H]3CC=C4C[C@@H](O)CC[C@]4(C)[C@H]3CC[C@]12C [3beta-HYDROXYCHOL-5-ENIC ACID ],inactive
21,COc1ccc(S(=O)(=O)N(C)C[C@H]2OCCCC[C@@H](C)Oc3ccc(NC(=O)Nc4ccc(C(F)(F)F)cc4)cc3C(=O)N([C@H](C)CO)C[C@H]2C)cc1,inactive
22,COc1ccc([Si](C)(C)[C@H]2[C@H](CC(=O)N3Cc4ccccc4C[C@H]3CO)O[C@@]3(C(=O)N(Cc4cccc(I)c4)c4ccccc43)[C@@H]2C)cc1,inactive
23,C[C@H](CO)N1C[C@H](C)[C@H](CN(C)Cc2ccc(Oc3ccccc3)cc2)Oc2ccc(NS(=O)(=O)c3ccccc3)cc2C1=O,inactive

row,Structure (SMILES),cytotoxicity call
1,C[C@@H]1CC[C@@]2(OC1)O[C@H]1C[C@H]3[C@H]4C[C@@H](O)[C@H]5C[C@@H](O[C@@H]6O[C@H](CO)[C@H](O[C@@H]7O[C@H](CO)[C@@H](O)[C@H](O[C@@H]8OC[C@@H](O)[C@H](O)[C@H]8O)[C@H]7O[C@@H]7O[C@H](CO)[C@@H](O[C@@H]8O[C@H](CO)[C@@H](O)[C@H](O)[C@H]8O)[C@H](O)[C@H]7O)[C@H](O)[C@H]6O)CC[C@]5(C)[C@@H]4CC[C@]3(C)[C@H]1[C@@H]2C,active
2,C[C@@H]1CN([C@@H](C)CO)C(=O)c2cc(-c3cccc(C#N)c3)cnc2O[C@@H]1CN(C)C(=O)C1CCOCC1,inactive
3,COc1ccccc1C#Cc1ccc2c(c1)O[C@@H](CN(C)Cc1cncnc1)[C@@H](C)CN([C@@H](C)CO)S2(=O)=O,inactive
4,CCn1nc(C)c([C@@H](C)N)c1C,inactive
5,O=C(C=CC=Cc1ccc2c(c1)OCO2)N1CCCCC1,inactive
6,Cc1noc(C)c1NC(=O)Nc1ccc2c(c1)C(=O)N([C@H](C)CO)C[C@@H](C)[C@H](CN(C)CC1CC1)OCCCC[C@@H](C)O2,inactive
7,N[C@H]1CCN(c2ccc(C(F)(F)F)cn2)C1,inactive
8,CCN1CCC[C@@H]1CN1CNC(=S)NC1,inactive
9,COc1ccc(cc1)S(=O)(=O)N1CC[C@]2(CC1)CN([C@@H](CO)c1c2c2ccc(cc2n1C)OC)C(=O)CN(C)C,inactive
10,C/C=C/c1ccc2c(c1)O[C@@H](CN(C)S(=O)(=O)c1ccc(C)cc1)[C@@H](C)CN([C@@H](C)CO)S2(=O)=O,inactive
11,CC(C)NC(=O)N(C)C[C@H]1Oc2ccc(NC(=O)NC3CCCCC3)cc2C(=O)N([C@@H](C)CO)C[C@H]1C,inactive
12,C[C@H](CO)N1C[C@H](C)[C@@H](CN(C)Cc2ccc(Oc3ccccc3)cc2)Oc2c(NC(=O)C3CCCCC3)cccc2C1=O,active
13,Cc1ccc(S(=O)(=O)Nc2ccc3c(c2)C(=O)N([C@H](C)CO)C[C@H](C)[C@H](CN(C)S(=O)(=O)c2ccccc2)O3)cc1,inactive
14,Nc1ccc(NC(=O)CCN2CCOCC2)cc1,inactive
15,C[C@H](CO)N1C[C@H](C)[C@H](CN(C)Cc2ccc(Oc3ccccc3)cc2)Oc2ccc(NC(=O)Nc3ccccc3)cc2CC1=O,inactive
16,C[C@@H]1CN([C@H](C)CO)C(=O)Cc2cc(NS(=O)(=O)c3ccccc3)ccc2O[C@@H]1CN(C)Cc1ccc(Cl)c(Cl)c1,active
17,C[C@H](CO)N1C[C@H](C)[C@@H](CN(C)C(=O)c2ccc3c(c2)OCO3)Oc2ncc(C#CCN(C)C)cc2C1=O,inactive
18,CCNC(=O)C[C@H]1CC[C@H](NC(=O)C2CCOCC2)[C@@H](CO)O1,inactive
19,C[C@H]1CN([C@@H](C)CO)C(=O)c2cc(NS(=O)(=O)c3ccccc3)ccc2O[C@@H]1CN(C)Cc1ccc(Cl)c(Cl)c1,inactive
20,C[C@@H]1CN([C@@H](C)CO)C(=O)c2c(c3ccccc3n2C)-c2ccccc2CO[C@H]1CN(C)Cc1cccc(F)c1,inactive
21,COc1ccc(NC(=O)Nc2ccc3c(c2)C(=O)N([C@H](C)CO)C[C@@H](C)[C@H](CN(C)Cc2ccc(C(F)(F)F)cc2)OCCCC[C@@H](C)O3)cc1,inactive
22,C[C@H]1CCCCO[C@@H](CN(C)Cc2ccc(C(F)(F)F)cc2)[C@@H](C)CN([C@@H](C)CO)C(=O)c2cc(NC(=O)c3ccccc3)ccc2O1,active
23,C[C@@H]1CN([C@@H](C)CO)C(=O)c2cccc(NC(=O)CCCCCC(=O)Nc3ccccc3N)c2O[C@@H]1CN(C)Cc1ccc(Cl)c(Cl)c1,inactive

row,Structure (SMILES),cytotoxicity call
1,COc1cc(NC(=O)c2cccc(-n3cc(NC(=O)Nc4cccc(C)c4)cn3)c2)cc(OC)c1OC,active
2,C[C@H](CO)N1C[C@H](C)[C@H](CN(C)C(=O)c2ccccc2)OCCCC[C@H](C)Oc2ccc(NC(=O)NC3CCCCC3)cc2C1=O,inactive
3,COc1ccc(NC(=O)N(C)C[C@H]2Oc3ccc(NC(=O)Nc4ccc(C(F)(F)F)cc4)cc3C(=O)N([C@@H](C)CO)C[C@@H]2C)cc1,inactive
4,COc1ccc(NC(=O)Nc2ccc3c(c2)C(=O)N([C@@H](C)CO)C[C@H](C)[C@H](CN(C)Cc2ccc(Cl)c(Cl)c2)O3)cc1,active
5,C[C@@H]1CN([C@@H](C)CO)C(=O)c2cc(NC(=O)Nc3ccc(C(F)(F)F)cc3)ccc2O[C@@H](C)CCCCO[C@H]1CN(C)Cc1ccc2c(c1)OCO2,active
6,C[C@@H]1CN([C@@H](C)CO)C(=O)c2cccc(NC(=O)C3CC3)c2O[C@@H]1CN(C)Cc1ccc(C(=O)O)cc1,inactive
7,C[C@@H]1CN([C@H](C)CO)C(=O)Cc2cc(NC(=O)Cc3cn(C)c4ccccc34)ccc2O[C@H]1CN(C)C(=O)Nc1ccc(C(F)(F)F)cc1,inactive
8,C[C@H]1CN([C@@H](C)CO)C(=O)c2cc(NS(=O)(=O)c3ccc(F)cc3)ccc2O[C@H]1CN(C)S(=O)(=O)c1ccccc1,inactive
9,C[C@@H]1CCCCO[C@H](CN(C)C(=O)Nc2ccccc2)[C@@H](C)CN([C@H](C)CO)C(=O)c2cc(NC(=O)Nc3ccc(F)cc3)ccc2O1,inactive
10,C[C@@H]1CN([C@@H](C)CO)C(=O)Cc2cc(NC(=O)Nc3ccc(C(F)(F)F)cc3)ccc2O[C@H]1CN(C)Cc1ccc(Oc2ccccc2)cc1,active
11,CC(=O)N(C)C[C@H]1Oc2cc(C#CCN(C)C)ccc2S(=O)(=O)N([C@H](C)CO)C[C@H]1C,inactive
12,CNC(=O)CN1CCOC[C@]2(CCCN(C(C)=O)C2)C1,inactive
13,C[C@@H]1CN([C@@H](C)CO)C(=O)Cc2cc(NC(=O)Nc3ccc(C(F)(F)F)cc3)ccc2O[C@@H]1CN(C)CC1CCCCC1,inactive
14,CC(C)c1nc(/N=C/N(C)C)nc(=O)n1C,inactive
15,C[C@H]1CN([C@@H](C)CO)C(=O)Cc2cc(NS(=O)(=O)c3ccc(F)cc3)ccc2O[C@H]1CN(C)Cc1ccc(Oc2ccccc2)cc1,active
16,CS(C)(=O)=O,inactive
17,C[C@H](CO)N1C[C@H](C)[C@H](CN(C)C(=O)Nc2ccc(-c3ccccc3)cc2)OCc2ccccc2-c2c(n(C)c3ccccc23)C1=O,active
18,C[C@@H]1CCCCO[C@@H](CN(C)C(=O)Nc2cccc3ccccc23)[C@@H](C)CN([C@H](C)CO)C(=O)c2cc(NC(=O)Nc3cccc4ccccc34)ccc2O1,inactive
19,Cc1ccc(S(=O)(=O)N(C)C[C@@H]2OCCCC[C@H](C)Oc3ccc(NC(=O)Nc4ccc(F)cc4)cc3C(=O)N([C@@H](C)CO)C[C@@H]2C)cc1,inactive
20,C[C@H]1CCCCO[C@@H](CN(C)C(=O)Nc2cccc3ccccc23)[C@@H](C)CN([C@@H](C)CO)C(=O)c2cc(NS(=O)(=O)c3cn(C)cn3)ccc2O1,active
21,Cc1ccc(S(=O)(=O)N(C)C[C@@H]2OCCCC[C@H](C)Oc3ccc(NC(=O)CCCCCC(=O)Nc4ccccc4N)cc3C(=O)N([C@H](C)CO)C[C@@H]2C)cc1,inactive
22,C[C@@H]1CCCCO[C@@H](CN(C)C(=O)C2CCCCC2)[C@H](C)CN([C@@H](C)CO)C(=O)c2cc(NS(=O)(=O)c3ccc(Cl)cc3)ccc2O1,inactive
